CYP2C19 act: activators of human cytochrome P450 2C19 | 96,000 tested, under 10 active | AID 1025 | activation factor at 5 µM | P33261 | recombinant CYP2C19, luciferin-H EGE luminescence; stronger effect = higher value; 0 = fully inhibited enzyme, 1 = untreated enzyme;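 active means activation factor of at least 2 at 5 µM in the primary screen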
cytoskel mod: cytoskeleton assembly modification. HUVEC TNFa F-actin phalloidin imaging, high content. inhibition, % at 2 µM. 91,000 tested, 0.18% active. AID 836;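 active means inhibition above the batch mean plus 3 SD and confirmed as a hit by visual image inspection, cut at about 30% in these data, passing the limit was not always enough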
CYP2C19 inh: inhibitors of human CYP2C19; inhibition, % at 5 µM; 96,000 tested, 21% active; CYP2C19 Supersomes, luciferin-H EGE luminescence, 30 min; AID 778; P33261;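 active means CYP2C19 inhibition above a set limit at 5 µM in the primary screen, cut at about 50% in these data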
CYP2C9 inhib: blocks human cytochrome P450 2C9; AID 777; CYP2C9 Supersomes, luciferin-H conversion, luminescence; P11712; 96,000 tested, 20% active; inhibition, % at 5 µM;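 active means blocking of liver enzyme CYP2C9 beyond about 50% at 5 µM, limit read from the data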
Target sequence (P11712 whole entry, looked up): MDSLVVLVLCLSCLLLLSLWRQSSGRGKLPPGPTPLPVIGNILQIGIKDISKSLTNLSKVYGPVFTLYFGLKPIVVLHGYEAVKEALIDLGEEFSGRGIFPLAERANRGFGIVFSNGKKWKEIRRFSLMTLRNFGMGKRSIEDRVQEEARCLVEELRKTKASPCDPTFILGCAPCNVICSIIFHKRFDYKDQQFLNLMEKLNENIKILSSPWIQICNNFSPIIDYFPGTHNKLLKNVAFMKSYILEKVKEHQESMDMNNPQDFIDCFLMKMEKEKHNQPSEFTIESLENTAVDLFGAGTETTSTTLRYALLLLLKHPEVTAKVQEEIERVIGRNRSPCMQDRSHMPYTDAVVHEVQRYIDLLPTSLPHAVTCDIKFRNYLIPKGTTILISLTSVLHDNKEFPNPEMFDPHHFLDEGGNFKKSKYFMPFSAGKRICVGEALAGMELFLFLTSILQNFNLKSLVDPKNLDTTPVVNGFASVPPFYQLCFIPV
CYP2C9 activ: activators of human CYP2C9; recombinant CYP2C9, luciferin-H conversion, luminescence; stronger effect = higher value; factor 1 = untreated enzyme, 0 = blocked; activation factor at 5 µM; 96,000 tested, 1.4% active; AID 1024;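 active means activation factor of 2 or more for CYP2C9 at a 5 µM dose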
E-sel TNF inh: TNF alpha driven E-selectin expression inhibition; 120,000 tested, 0.71% active; inhibition, % at 2 µM; AID 1246; HUVEC TNFa-induced E-selectin immunofluorescence, high content;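 active means inhibition above the batch mean plus 3 SD, and confirmed as a hit on visual image review, cut at about 43% in these data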
A number is an active result; n = inactive; x = no result shown. In the library only some 22% were active in any assay of this set; here they are far more common.

SMILES	CYP2C19 act	cytoskel mod	CYP2C19 inh	CYP2C9 inhib	CYP2C9 activ	E-sel TNF inh
COC(=O)C(C)Sc1nc2c(c(=O)n(C)c(=O)n2C)n1CCC(C)C (stereo not given)	x	x	x	x	x	n
O=c1c2ccccc2nc(CSc2nnnn2-c2ccccc2)n1-c1cccc(C(F)(F)F)c1	n	n	n	n	n	n
O=C(COC(=O)c1ccccn1)Nc1cccc(Cl)c1Cl	n	n	84	n	n	x
CC(C)C(=O)NCCn1ccc2ccccc21	n	x	57.2	n	n	n
O=C(Nc1ccc(NC(=O)c2ccco2)cc1)c1cnccn1	n	n	n	n	n	x
Cc1[nH]c(=O)[nH]c(=O)c1S(=O)(=O)N1CCCC(C(=O)NCc2ccco2)C1 (stereo not given)	n	n	74	97	n	n
CCOC(=O)c1oc2cccc(OCC(O)CNC(C)C)c2c1C (stereo not given)	n	n	69.9	n	n	n
Cc1cnc(NC(=O)CSc2ccccc2)s1	n	n	n	n	n	n
O=C(NNC(=O)c1ccc2c(c1)OCO2)NC1CCCCC1	n	n	n	n	n	n
O=C(CCN1CCc2ccccc2C1)Nc1cccc(F)c1	n	n	91.5	n	n	n
N#Cc1c(NC(=O)CSc2nnc(-c3ccccc3O)n2-c2ccccc2)sc2c1CCCC2	n	n	74	67	n	n
O=c1c(-c2nc3ccccc3s2)cccn1Cc1ccc(Cl)c(Cl)c1	n	n	n	74	n	n
CN(C(=O)c1cc2n(n1)C(C(F)(F)F)CC(c1ccco1)N2)c1ccc(OC(F)(F)F)cc1 (stereo not given)	n	n	n	n	n	x
S=c1[nH]nc(-c2cccnc2)n1/N=C/c1ccco1	x	x	x	x	x	n
O=C(Nn1cnnc1)C1Cc2ccccc2CN1S(=O)(=O)c1ccc(F)cc1 (stereo not given)	n	n	n	n	n	n
O=C(CSc1ncccn1)c1ccccc1Br	n	n	n	n	n	n
Fc1ccc(C[n+]2csc3ccccc32)cc1	n	n	n	60	n	n
N#Cc1cccc(NC(=O)CSc2ccc3c4c(cccc24)C(=O)c2ccccc2-3)c1	n	n	n	73.5	n	n
CC(C)N(C(=O)/C=C/c1cccc([N+](=O)[O-])c1)C(C)C	x	x	x	x	x	n
Cn1ncc(C#N)c1/N=C/N1CCCCC1	n	n	n	n	n	n
CCOC(=O)C1CCN(C(=O)COc2cccc(C)c2)CC1	n	n	81	n	n	n
Cc1c(O)c2cccnc2[nH]c1=O	x	x	x	x	x	n
Cc1ccc(S(=O)(=O)NC(CC(=O)n2nc(C)cc2C)c2ccccc2)cc1 (stereo not given)	n	n	100	94	n	n
O=C(CSc1nc2ccccc2s1)Nc1ccc(N2CCOCC2)c(Cl)c1	x	x	x	x	x	n
Cc1ccccc1NC(=O)c1cccc(S(=O)(=O)Oc2ccc([N+](=O)[O-])cc2)c1	n	n	80	n	n	n
SMILES	CYP2C19 act	cytoskel mod	CYP2C19 inh	CYP2C9 inhib	CYP2C9 activ	E-sel TNF inh
O=C(CSCc1cccc(Cl)c1)N/N=C/c1ccc(OCC(=O)N2CCCCC2)cc1	n	n	59	57	n	x
C/C(=N\NC(=O)c1cc(-c2cccnc2)nc2ccccc12)c1ccccc1O	x	x	x	x	x	n
CN(C)S(=O)(=O)c1ccc(NC(=O)c2cccnc2)cc1	n	n	n	n	n	n
CC(=O)c1c(C)[nH]c(C(=O)OCC(=O)NCCc2ccc(Cl)cc2)c1C	n	n	87	87	n	n
CCOc1ccc(CCNC(=O)COC(=O)c2cccnc2OCC)cc1OCC	n	n	77	87	n	n
COc1ccc(NC(=O)CSc2nnc(-c3ccc(C)cc3)n2N)cc1	n	n	n	n	n	x
CCCCCCOC(=O)c1ccc(NC(=O)c2cc(OC)c(OC)c(OC)c2Br)cc1	n	n	n	64	n	n
Cc1cc(C)n(CC2CC(=O)N(c3ccc(Cl)c(Cl)c3)C2=O)n1 (stereo not given)	n	x	99	77	n	n
CN(C)S(=O)(=O)c1cccc(-n2sc3ccccc3c2=O)c1	x	x	x	x	x	n
COc1ccc(CNC(=O)C(C)OC(=O)C23CC4CC(CC(O)(C4)C2)C3)cc1 (stereo not given)	x	x	x	x	x	n
O=C(CSc1ncnc2c1nnn2-c1ccc(F)cc1)N1CCN(c2ccccc2)CC1	x	n	x	x	x	n
COc1ccc(CC(=O)Nc2cccc(-c3nnc(-c4ccccc4)o3)c2)cc1OC	n	n	85.0	77.8	n	n
CN(C)S(=O)(=O)c1cc(C(=O)NCCCn2ccc3ccccc32)ccc1Cl	n	n	n	n	n	n
COc1ccc(OCCSc2nnc(CCNC(=O)c3ccc(Cl)c(Cl)c3)n2C)cc1	n	n	n	n	n	n
O=C(c1cccs1)N1CCN(S(=O)(=O)Cc2ccccc2)CC1	x	n	x	x	x	n
COc1ccc(NC(=S)NC(NC(=O)/C=C/c2ccccc2)C(Cl)(Cl)Cl)cc1 (stereo not given)	n	n	n	80	n	n
CCOC(=O)CSc1nc2ccc(Nc3nc(N4CCOCC4)nc(N4CCOCC4)n3)cc2s1	x	n	x	x	x	n
CC(=O)c1cccc(NC(=O)C2CCN(S(=O)(=O)c3ccccc3)CC2)c1	n	n	68	n	n	n
S=c1nc(C2CCCCC2)[nH][nH]1	n	n	n	n	n	n
CC(=O)N(c1cccc(C)c1)C1SC(=O)N(c2ccccc2)C1=O (stereo not given)	n	n	68.1	n	n	x
Cc1ccc(NC(=O)CSc2n[nH]c(C)c2[N+](=O)[O-])cc1	x	x	x	x	x	n
C=CCn1c(SCC(=O)NCc2ccccc2)nnc1C1CCCCC1	n	n	n	n	n	n
CCOc1cc(NC(=O)C2CCCO2)c(OCC)cc1NC(=O)C1CC1 (stereo not given)	n	n	n	n	n	x
Cc1ccc(S(=O)(=O)NCC(c2ccccc2)N2CCN(CCC#N)CC2)cc1 (stereo not given)	n	n	76	n	n	n
C#CCOCCOCCOCCNc1nc(N2CCN(C(=O)[C@H](C(C)C)n3cc(CCO)nn3)CC2)nc(N2CCN(C(=O)[C@H](CCCCN)n3cc(CCCC)nn3)CC2)n1	x	x	x	x	x	n
SMILES	CYP2C19 act	cytoskel mod	CYP2C19 inh	CYP2C9 inhib	CYP2C9 activ	E-sel TNF inh
CCOc1ccccc1NC(=O)CSc1nnc(-c2ccccn2)n1Cc1ccco1	n	n	72.3	79.1	n	x
S=c1[nH]nc(-c2ccccc2)n1Cc1ccccc1	n	n	62	n	n	x
O=C1CC(c2ccco2)CC(O)=C1C=Nc1ccc(Br)cc1 (stereo not given)	n	n	n	n	n	n
CCOc1cc(N2CCOCC2)c(OCC)cc1NC(=O)c1c(-c2ccccc2Cl)noc1C	x	x	x	x	x	n
COC(=O)C(/C=N/OCc1ccc([N+](=O)[O-])cc1)NC(=O)c1cccc(Cl)c1 (stereo not given)	n	n	78.6	61.0	n	n
CCOc1ccc(N(CC(=O)NCc2ccco2)S(=O)(=O)c2ccc(OC)c(OC)c2)cc1	n	n	98	62	n	n
CCCC(c1nnnn1C1CCCCC1)N1CCN(C2CCCC2)CC1 (stereo not given)	n	x	72	n	n	n
CC1CCCC(C)N1C(=O)CSc1nnc(NC(=O)c2cccs2)s1 (stereo not given)	n	x	n	n	n	n
O=C(Cc1nc2ccccc2[nH]1)NCc1ccco1	n	n	n	n	n	x
CCOC(=O)c1cc(-c2ccccc2)n(CC(=O)Nc2ccc(OC)cc2)c1C	x	x	x	x	x	n
O=C(O)c1nc(-c2ccccc2)n(-c2ccc(Cl)cc2)n1	n	n	n	n	n	n
O=C(OCC(=O)N1CCN(C(=O)c2ccco2)CC1)c1cn(-c2ccccc2)nc1-c1ccccc1	n	n	n	68	n	n

Screening results from PubChem.
